Measurements published in PubChem BioAssay (NCATS).
Records with an inconclusive call do not appear. Entries that show only a call come without a potency. A number with no mark means an inactive call. Active and inactive are the calls of the source. The call rests on the fitted dose curve; in most records, active means well fitted cell-killing curve with a large enough effect; inconclusive means small, poorly fitted or top-dose-only effect; inactive means flat fitted curve, though single readings scatter.

How the values were obtained:
[1] = Cellular viability qHTS for adrenocortical cancer (ACC) cell line SW-13 (AID 1963989); conditions: SW-13 ACC cells viability, CellTiter-Glo, 48 h; activity (max response): stronger effect = lower value; further: nearly all actives have a fitted effect of over 65% in size;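 on activity (max response): cells grown in serum-free medium with ITS supplement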
Summary of the method: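 Here, serum-free SW-13 cultures were dosed up to 46 uM. Following 48 h, ATP-dependent luminescence (CellTiter-Glo) reported viable cells, and logistic modeling produced IC50 values.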

[2] = Cellular viability qHTS for adrenocortical cancer (ACC) cell line NCI-H295R (AID 1963990); further: nearly all actives have a fitted effect of over 60% in size
Summary of the method: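 Viability of NCI-H295R after 48 h of treatment (final up to 46 uM) measured through cellular ATP luminescence.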
Potency means the concentration at half of the fitted maximal effect.

CCn1nc(C(=O)O)c(=O)c2cc3c(cc21)OCO3
activity (max response) [1]: 1.15% | Potency [2]: inactive

CCN(CC)CCOc1ccccc1C(=O)CCc1ccccc1
activity (max response) [1]: -19.2% | Potency [2]: inactive

O=C(O)c1ccccc1Nc1cccc(C(F)(F)F)c1
Potency [2]: inactive

NS(=O)(=O)c1ccc(NC(=S)N2CCN(C/C=C/c3ccccc3)CC2)cc1
Potency [2]: inactive

CC(=O)Oc1ccc(C(c2ccc(OC(C)=O)cc2)c2ccccn2)cc1
activity (max response) [1]: -17.9% | Potency [2]: inactive

C#C[C@]1(OC(C)=O)CC[C@H]2[C@@H]3CCC4=C/C(=N/O)CC[C@@H]4[C@H]3CC[C@@]21CC
Potency [2]: 20.6 µM (active)

Cc1cccc(-c2[nH]ncc2-c2ccc(F)c(-c3cnn(CCO)c3)c2)n1
Potency [2]: inactive

Cc1cc(Nc2cc(N)ncn2)c(=O)n2c1C(=O)NC21CCCCC1
activity (max response) [1]: 0.221% | Potency [2]: inactive

O=C1OC2(c3ccccc31)c1cc(I)c(O)c(I)c1Oc1c2cc(I)c(O)c1I
Potency [2]: inactive

Cc1nc2ccccn2c(=O)c1CCN1CCC(C(=O)c2ccc(F)cc2)CC1
activity (max response) [1]: -20% | Potency [2]: inactive

O=C(O)Cn1c(=O)n(Cc2ccc(Br)cc2F)c(=O)c2ccc(Cl)cc21
activity (max response) [1]: 14.5% | Potency [2]: inactive

O=C(OCC(COC(=O)c1cccnc1)(COC(=O)c1cccnc1)COC(=O)c1cccnc1)c1cccnc1
activity (max response) [1]: -1.24% | Potency [2]: inactive

COc1ccc(-c2ccc3c(N4CCOC[C@@H]4C)nc(N4CCOC[C@@H]4C)nc3n2)cc1CO
Potency [2]: 0.178 µM (active)

O=C([C@@H](Cc1cccc(C(F)(F)F)c1)NS(=O)(=O)c1cc(F)c2c(c1)CCNC2)N1CCCC1
activity (max response) [1]: -8.82% | Potency [2]: inactive

NCCNC(=O)c1ccc(Cl)cn1
activity (max response) [1]: -2.26% | Potency [2]: inactive

COCCNc1cc(NC(=O)N2CCCc3cc(CN4CCN(C)CC4=O)c(C=O)nc32)ncc1C#N
activity change, negative = viability loss [2]: -1.4% [at 9.17 µM]

Cc1ncc([N+](=O)[O-])n1C
activity (max response) [1]: 9.67% | Potency [2]: inactive

CCN(CC)c1ccc(C(=C2C=CC(=[N+](CC)CC)C=C2)c2cc(S(=O)(=O)O)ccc2S(=O)(=O)[O-])cc1
Potency [1]: 8.2 µM (active) | Potency [2]: 7.31 µM (active)

Cc1onc(-c2ccc(F)cc2)c1COc1ccc(C(=O)N2CCS(=O)(=O)CC2)cn1
activity (max response) [1]: -15% | Potency [2]: inactive

CC(Oc1c(Cl)cccc1Cl)C1=NCCN1 (stereo not drawn)
Potency [2]: inactive

CCCCC1C(=O)N(c2ccccc2)N(c2ccc(O)cc2)C1=O (stereo not drawn)
Potency [1]: 16.4 µM (active) | Potency [2]: 5.17 µM (active)

CC[C@H](NC(=O)[C@H](C)NC)C(=O)N1C[C@@H](O)C[C@H]1Cc1c(-c2[nH]c3cc(F)ccc3c2C[C@@H]2C[C@H](O)CN2C(=O)[C@H](CC)NC(=O)[C@H](C)NC)[nH]c2cc(F)ccc12
Potency [2]: inactive

COC1CC(C(=O)c2ccc3c(N)ncc(-c4ccc(-c5cnn(C)c5)cc4)c3n2)C1 (stereo not drawn)
Potency [2]: inactive

CC(C)C[C@@H]1[C@H](c2ccccc2)OC(=O)N1CCCN1CCCCCC1
Potency [2]: inactive

CC[C@]12CCCN3CCc4c(n(c5ccccc45)C(=O)C1)[C@@H]32
Potency [2]: 5.8 µM (active)
